Assay outcomes: PubChem, several laboratories
Cav3 T inh: inhibitors of human Cav3.2 T-type calcium channel; O95180; Cav3.2-expressing cells, Fluo-4 calcium fluorescence FDSS; hits give low values; B-score at 10 µM; 100,000 tested, 4% active; AID 449739;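 active means single-dose well whose peak fluorescence ratio is a statistical outlier from its plate by either plate-standardised score or position-corrected B-score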
CYP2C19 activ: increases human CYP2C19 enzyme activity; 96,000 tested, under 10 active; recombinant CYP2C19, luciferin-H EGE luminescence; hits give high values; 0 = fully inhibited enzyme, 1 = untreated enzyme; activation factor at 5 µM; AID 1025;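 active means activation factor of at least 2 at 5 µM in the primary screen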;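 further: 0 = wells with 2.5 mM tranylcypromine and 1 = vehicle-only wells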
CYP2C19 inh: inhibitors of human CYP2C19; P33261; 96,000 tested, 21% active; CYP2C19 Supersomes, luciferin-H EGE luminescence, 30 min; inhibition, % at 5 µM;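 active means CYP2C19 inhibition above a set limit at 5 µM in the primary screen, cut at about 50% in these data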;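 further: plate controls were negative control wells for no effect and 2.5 mM tranylcypromine positive control for full effect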
CYP2C9 inhib: blocks human cytochrome P450 2C9 | P11712 | CYP2C9 Supersomes, luciferin-H conversion, luminescence | inhibition, % at 5 µM | 96,000 tested, 20% active | AID 777;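 active means blocking of liver enzyme CYP2C9 beyond about 50% at 5 µM, limit read from the data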
Target sequence (P11712 whole entry, looked up): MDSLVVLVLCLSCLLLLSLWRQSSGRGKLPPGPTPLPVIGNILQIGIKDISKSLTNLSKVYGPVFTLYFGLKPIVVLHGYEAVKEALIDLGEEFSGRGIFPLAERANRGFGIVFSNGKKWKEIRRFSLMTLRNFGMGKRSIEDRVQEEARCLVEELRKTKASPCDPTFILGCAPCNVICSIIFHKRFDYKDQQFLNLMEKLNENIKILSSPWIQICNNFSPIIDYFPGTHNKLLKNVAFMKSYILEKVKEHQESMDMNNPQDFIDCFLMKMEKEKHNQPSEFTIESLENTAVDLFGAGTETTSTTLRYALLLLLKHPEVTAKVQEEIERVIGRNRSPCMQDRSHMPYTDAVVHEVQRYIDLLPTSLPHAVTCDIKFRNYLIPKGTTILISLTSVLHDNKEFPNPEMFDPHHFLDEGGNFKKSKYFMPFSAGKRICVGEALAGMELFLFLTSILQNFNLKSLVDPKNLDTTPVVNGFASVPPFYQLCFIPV
CYP2C9 activ: CYP2C9 (human) activation. 96,000 tested, 1.4% active. activation factor at 5 µM. P11712. AID 1024. recombinant CYP2C9, luciferin-H conversion, luminescence; hits give high values; factor 1 = untreated enzyme, 0 = blocked;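 active means activation factor of 2 or more for CYP2C9 at a 5 µM dose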;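 further: 0 = sulfaphenazole-blocked wells and 1 = vehicle-only wells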
* = called active by the depositor; . = not tested or not shown. Most compounds without a hit are left out; they make up all but 27% or so of the library.

SMILES	Cav3 T inh	CYP2C19 activ	CYP2C19 inh	CYP2C9 inhib	CYP2C9 activ
O=C(CN1CCN(Cc2ccccc2)C1=O)NCc1cccs1	-0.417	0.7	29.7	17.4	0.8
COc1ccc(-n2c(=S)[nH]c3cc(C(=O)NCCCN4CCCC4=O)ccc3c2=O)cc1	0.252	1	2.0	-5.8	1.1
N#Cc1cnc2sc3ccccc3n2c1=N	-2.69	0.8	19.3	89.0*	0.1
O=C(NCCc1ccccc1)c1ccc(-c2ccccc2C(F)(F)F)o1	-3.09	.	.	.	.
c1ccc2cc(OCc3nc4ccccc4[nH]3)ccc2c1	-5.9*	.	.	.	.
CCCn1c(O)c2ccc(C(=O)N=NC(=O)c3cccnc3)cc2c1O	0.444	1.2	-22.8	-18.3	1.2
O=C1CC(=C2c3ccccc3-c3ccccc32)C(=O)N1CCCCN1CCN(c2ccccc2)CC1	0.0114	.	.	.	.
CC(NC(=O)c1cccc(F)c1)C(c1cccs1)N1CCN(C)CC1 (stereo not given)	-0.055	0.9	9.3	6.4	0.9
Cc1ccccc1S(=O)(=O)c1c(C)cc(C)n(C(C)C)c1=O	-3.98	0.5	47.3	7.4	0.9
CN(C)CCOC(C)(c1ccccc1)c1ccccn1 (stereo not given)	-0.155	.	.	.	.
Cc1ccc(-n2c(C)cc(C)c(C#N)c2=O)cc1Cl	1.15	0.9	11.9	8.1	0.9
Cc1c(C(=O)NCc2ccc3c(c2)OCO3)oc2ccc(S(=O)(=O)N3CCCCCC3)cc12	-2.49	0.8	24.0	67.9*	0.3
Cc1nc(NCc2ccco2)c2c(C)c(C)sc2n1	-2.93	0.2	77.0*	82.0*	0.2
COCCCNc1nc(SCc2ccccc2)nc2sc3c(c12)CCC3	-3.26	0.7	25.3	60.9*	0.4
COCCSc1ccccc1C(=O)Nc1nncs1	0.285	1	0.5	-2.5	1
Cn1c(C(=O)N2CCCC(C(=O)NCc3cccs3)C2)cc2sccc21 (stereo not given)	0.478	0.8	24.8	-72.8	1.7
CCOc1cc(C)c(S(=O)(=O)Nc2ccc(F)cc2)cc1C	-1.84	0	99.9*	96.8*	0
COCCN1C(=O)c2cc(C(=O)Nc3ccc(C)c(F)c3)ccc2C1Nc1ccc(C)c(F)c1 (stereo not given)	-1.67	.	.	.	.
CCCCC(=O)Nc1nc(C)c(-c2csc(Nc3cc(OC)ccc3OC)n2)s1	0.24	0.9	10.3	79.0*	0.2
CNC(=O)C1C2C=CC3(O2)C1C(=O)N(CCOC)C3C(=O)NCc1ccc(OC)cc1 (stereo not given)	0.0884	1.2	-18.1	-16.1	1.2
Cc1nc(N)sc1-c1csc(NCc2ccccc2)n1	-1.03	0.7	30.0	43.3	0.6
Cc1sc2ncnc(SCc3ccco3)c2c1C	0.853	1.1	-5.2	1.1	1
O=C(Nc1ccc(F)cc1)c1cccc(NC(=O)C2C3CC4OC(=O)C2C4C3)c1 (stereo not given)	0.13	1.1	-8.2	2.9	1
COC(=O)CCn1nnc(-c2ccc(C(C)C)cc2)n1	-5.43*	1	3.6	-13.2	1.1
S=C(Nc1ccccc1)N1CCCCCC1	0.15	0.8	23.0	22.4	0.8
SMILES	Cav3 T inh	CYP2C19 activ	CYP2C19 inh	CYP2C9 inhib	CYP2C9 activ
CCc1c(C)nc2cc(-c3ccc(OC)c(OC)c3)nn2c1NCC1CC1	.	0.7	27.7	44.5	0.6
COc1ccc(OCC(=O)Sc2ccc(C)cc2)cc1	0.368	0.3	67.9*	29.5	0.7
O=C(Nc1ccccc1N1CCCC1)c1ccc(Br)o1	-1.85	0.4	56.8*	53.2*	0.5
Cc1ccc(OCc2nc(C#N)c(NCc3ccco3)o2)cc1	-3.41	0.1	90.3*	100.3*	0
Cc1cc(NC(=O)c2ccc3c(c2)C(=O)N(CCC(C)C)C3=O)no1	-0.43	0.9	6.8	12.5	0.9
CCCN1C(=O)/C(=C/c2ccc(N3CCCC3)c(C)c2)NC1=S	-7.13*	0.5	53.1*	52.8*	0.5
CCN1CCc2c(C#N)c(N3CCCCC3)nc(N3CCOCC3)c2C1	0.0683	0.6	39.7	67.8*	0.3
c1ccc(COc2ccc(-c3csnn3)cc2)cc1	-0.00793	0.3	68.2*	45.4	0.5
O=C(Oc1ccccc1OC(=O)N1CCOCC1)N1CCOCC1	0.148	0.9	8.3	-4.1	1
Cc1ccccc1CSCCNC(=O)CCSc1ccccc1	-6.07*	0.6	36.6	76.3*	0.2
CCC(=O)Nc1c(OC(=O)CC)ccc2c(C)cc(=O)oc12	1.39	.	.	.	.
CCc1cc2c(N3CCN(c4ccccc4)CC3)ncnc2s1	-3.55	0.7	34.7	56.2*	0.4
